Laboratory results taken from the supplement of paper PMC13380429.
Values without a mark were called inactive.

Test system: Vero E6 infected with SARS-CoV-2
Assay: inhibition of SARS-CoV-2 cytopathic effect; higher = more antiviral protection, active = above 15
Conditions: 48 h

| SMILES | inhibition of SARS-CoV-2 cytopathic effect (1 nM) [%] | inhibition of SARS-CoV-2 cytopathic effect (8.33 nM) [%] | inhibition of SARS-CoV-2 cytopathic effect (100 nM) [%] | inhibition of SARS-CoV-2 cytopathic effect (833.33 nM) | inhibition of SARS-CoV-2 cytopathic effect (10000 nM) [%] |
| --- | --- | --- | --- | --- | --- |
| [O-][n+]1ccccc1[S-].[O-][n+]1ccccc1[S-].[Zn+2] [pyrithione-zinc] | 1.44 | 0.32 | 1.01 | 29.9% (active) | -21.9 |
| OCC(CO)N[C@H]1C[C@](O)(CO)[C@@H](O)[C@H](O)[C@H]1O [voglibose] | 0.63 | -8.33 | 1.72 | 2.63% | 2.03 |
| Nc1nccc(/C=C/c2ccccc2)n1 | 3.44 | 3.79 | 0.04 | 0.59% | 2.05 |
| CCCCCCCCCCCCCCCC(=O)OC[C@H](O)[C@H]1OC(=O)C(O)=C1O [L-ascorbyl-6-palmitate] | 2.02 | 0.04 | 0.01 | 0.96% | -0.63 |
| O=C(Nc1ccccc1)c1cc([N+](=O)[O-])ccc1Cl | 1.34 | 2.14 | 0.85 | -0.67% | -0.39 |
| CN(CCOc1ccc(-c2ccc3c(c2)OCO3)cc1C(C)(C)C)CC(=O)O | 1.26 | -3.67 | -6.89 | -0.1% | -1.31 |
| CC(C)c1cc(-c2n[nH]c(=O)n2-c2ccc3c(ccn3C)c2)c(O)cc1O [ganetespib] | -2.33 | -3.79 | -1.43 | -1.16% | -7.9 |
| NS(=O)(=O)c1cc(C(=O)O)c(NCc2ccco2)cc1Cl [furosemide] | -1.05 | 1.27 | -1.4 | 0.41% | 2.18 |
